Where “and” joins values, the source holds several entries; their conditions need not be identical. Identical values can stand only once. A structure can be active in one record and inactive in another. Calls of active or inactive are those of the source. The calls were made as follows: active = hit-call score of the fitted dose curve at least 0.9, where 1 is the maximum; inactive = score below 0.9.
Columns and labels:
[1] = read-out: urokinase plasminogen activator (uPA), PLAU (gene 5328); assay: BSK_KF3CT_uPA: BioMAP Diversity Plus: KF3CT Assay for urokinase plasminogen activator (uPA) Biomarker Activity (AID 2283075); settings: primary human keratinocytes with fibroblasts; actives raise or lower the signal
In short: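 Values derive from bidirectional fitting against DMSO controls. Keratinocyte/foreskin fibroblast co-cultures received chemical; 24 h later uPA was detected by ELISA, with SRB total-protein staining in parallel wells for overt cytotoxicity.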

CD40, CD40 (gene 958) = assay: BSK_LPS_CD40: BioMAP Diversity Plus: LPS Assay for CD40 Biomarker Activity (AID 2283076); settings: primary human HUVEC with PBMC; actives raise or lower the signal
In short: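 HUVEC plus PBMC co-culture stimulated with LPS; CD40 quantified by ELISA 24 h after compound dosing. Fitting was bidirectional relative to DMSO. SRB staining of parallel cultures flagged overt cytotoxicity.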

[2] = read-out: E-selectin (Homo sapiens) (UniProt P16581); assay: BSK_LPS_Eselectin: BioMAP Diversity Plus: LPS Assay for Eselectin Biomarker Activity (AID 2283077); settings: primary human HUVEC with PBMC; actives raise or lower the signal
In short: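 Human umbilical vein endothelial cells co-cultured with PBMC under LPS stimulation; cell-surface E-selectin measured by ELISA 24 h after dosing. Change in either direction versus DMSO, with SRB total-protein staining in parallel cultures for cytotoxicity.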

[3] = read-out: Interleukin-8 (IL8), CXCL8 (gene 3576); assay: BSK_LPS_IL8: BioMAP Diversity Plus: LPS Assay for Interleukin-8 (IL8) Biomarker Activity (AID 2283078); settings: primary human HUVEC with PBMC; actives raise or lower the signal
In short: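 Human umbilical vein endothelial cells co-cultured with PBMC, LPS-stimulated, exposed to compound for 24 h. IL-8 quantified by ELISA; fitted in both directions against DMSO, with SRB total-protein staining of parallel cultures for cytotoxicity.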

[4] = BSK_LPS_SRB: Viability Assessment in the BioMAP Diversity Plus: LPS Assay (AID 2283079); settings: primary human HUVEC with PBMC;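 also: total protein by sulforhodamine B absorbance as a cytotoxicity measure; measured one day after compound addition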
In short: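 Co-culture of human umbilical vein endothelial cells and PBMC, read 24 h after dosing. Total protein by 0.1% SRB staining after 10% TCA fixation, absorbance at 560 nm; bidirectional fit against DMSO.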

[5] = read-out: Interleukin-1 alpha (IL1a), IL1A (gene 3552); assay: BSK_LPS_IL1a: BioMAP Diversity Plus: LPS Assay for Interleukin-1 alpha (IL1a) Biomarker Activity (AID 2283080); settings: primary human HUVEC with PBMC; actives raise or lower the signal
In short: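 Human umbilical vein endothelial cells co-cultured with PBMC and stimulated with LPS; IL-1a measured by ELISA 24 h after dosing. Bidirectional fitting against DMSO; cytotoxicity checked by SRB staining in parallel cultures.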

[6] = read-out: Monocyte Chemoattractant Protein-1 (MCP1), CCL2 (gene 6347); assay: BSK_LPS_MCP1: BioMAP Diversity Plus: LPS Assay for Monocyte Chemoattractant Protein-1 (MCP1) Biomarker Activity (AID 2283081); settings: primary human HUVEC with PBMC; actives raise or lower the signal;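 as to AC50: secreted MCP-1 protein quantified by ELISA in culture supernatant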
In short: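 Human umbilical vein endothelial cells co-cultured with PBMC, LPS-stimulated; secreted MCP-1 measured by ELISA 24 h after compound addition. Bidirectional curve fitting against DMSO baseline; SRB total-protein staining in parallel cultures for cytotoxicity.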

[7] = BSK_LPS_PGE2: BioMAP Diversity Plus: LPS Assay for Prostaglandin E2 (PGE2) Biomarker Activity (AID 2283082); settings: primary human HUVEC with PBMC; actives raise or lower the signal;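 as to AC50: secreted prostaglandin E2 measured by ELISA in LPS-stimulated co-culture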
In short: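 Compounds were added to the LPS co-culture of endothelium and PBMC, and PGE2 was measured by ELISA after 24 h. Responses in either direction were fitted with DMSO as baseline.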

[8] = read-out: Macrophage colony-stimulating factor (MCSF), CSF1 (gene 1435); assay: BSK_LPS_MCSF: BioMAP Diversity Plus: LPS Assay for Macrophage colony-stimulating factor (MCSF) Biomarker Activity (AID 2283083); settings: primary human HUVEC with PBMC; actives raise or lower the signal
In short: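 HUVEC–PBMC co-culture, M-CSF measured by ELISA 24 h after chemical dosing. Fitted in both directions relative to DMSO as negative control; overt cytotoxicity assessed by SRB total-protein staining in parallel cultures.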

[9] = read-out: Tumor necrosis factor (Homo sapiens) (UniProt P01375); assay: BSK_LPS_TNFa: BioMAP Diversity Plus: LPS Assay for Tumour Necrosis Factor alpha (TNFa) Biomarker Activity (AID 2283085); settings: primary human HUVEC with PBMC; actives raise or lower the signal;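 as to AC50: TNFa protein level quantified by ELISA in the co-culture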
In short: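 Cells (umbilical vein endothelium plus peripheral blood mononuclear cells) were dosed with chemical, incubated 24 h, then TNFa was quantified by ELISA; values derive from bidirectional fitting with DMSO as baseline.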

[10] = read-out: Vascular cell adhesion molecule 1 (VCAM1), VCAM1 (gene 7412); assay: BSK_LPS_VCAM1: BioMAP Diversity Plus: LPS Assay for Vascular cell adhesion molecule 1 (VCAM1) Biomarker Activity (AID 2283086); settings: primary human HUVEC with PBMC; actives raise or lower the signal
In short: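 Cells are dosed in an LPS-stimulated endothelial/mononuclear co-culture and, after 24 h, VCAM-1 is quantified by ELISA. Activity in either direction is fitted relative to the DMSO negative control.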

CD38, CD38 (gene 952) = assay: BSK_SAg_CD38: BioMAP Diversity Plus: SAg Assay for CD38 Biomarker Activity (AID 2283087); settings: primary human HUVEC with PBMC; actives raise or lower the signal
In short: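 CD38 quantified by ELISA (fluorescence) in a superantigen-activated endothelial cell–PBMC co-culture at 24 h post-dose. Activity fitted in both directions relative to DMSO; parallel SRB and Alamar Blue cytotoxicity read-outs.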

CD69, CD69 (gene 969) = assay: BSK_SAg_CD69: BioMAP Diversity Plus: SAg Assay for CD69 Biomarker Activity (AID 2283089); settings: primary human HUVEC with PBMC; actives raise or lower the signal;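 as to AC50: cell surface CD69 protein quantified by ELISA with fluorescence detection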
In short: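 HUVEC co-cultured with PBMC were dosed with chemical, and CD69 was measured by ELISA with fluorescence read-out 24 h later. Bidirectional curve fitting used DMSO as negative control and activity baseline.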

[11] = read-out: Monocyte Chemoattractant Protein-1 (MCP1), CCL2 (gene 6347); assay: BSK_SAg_MCP1: BioMAP Diversity Plus: SAg Assay for Monocyte Chemoattractant Protein-1 (MCP1) Biomarker Activity (AID 2283090); settings: primary human HUVEC with PBMC; actives raise or lower the signal
In short: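 Values derive from bidirectional fitting of ELISA-measured MCP1 against DMSO controls. Readings were taken 24 h after dosing human vascular endothelial cells co-cultured with peripheral blood mononuclear cells under superantigen stimulation.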

[12] = read-out: Monokine induced gamma interferon (MIG), CXCL9 (gene 4283); assay: BSK_SAg_MIG: BioMAP Diversity Plus: SAg Assay for Monokine induced gamma interferon (MIG) Biomarker Activity (AID 2283092); settings: primary human HUVEC with PBMC; actives raise or lower the signal
In short: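 HUVEC plus human PBMC co-culture, chemicals dosed and MIG (CXCL9) quantified by ELISA at 24 h. Bidirectional curve fitting against DMSO as negative control and baseline, so both gain and loss of signal count as activity.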

[13] = BSK_SAg_PBMCCytotoxicity: PBMC Cytotoxicity Assessment in the BioMAP Diversity Plus: SAg Assay (AID 2283093); settings: primary human HUVEC with PBMC;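 also: PBMC viability measured as Alamar Blue reduction fluorescence at 546/580 nm; fitted both ways against DMSO so a hit may be loss or gain of signal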;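 as to AC50: PBMC superantigen activated with SEB plus TSST-1 one hour after compound addition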
In short: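 Alamar Blue reduction (6 h, 546/580 nm) reports PBMC cytotoxicity after 90 h superantigen activation (SEB, TSST-1; 20 ng/mL final each) with 1 h compound pre-treatment. Gain or loss of signal fitted versus DMSO.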

[14] = read-out: Interleukin-8 (IL8), CXCL8 (gene 3576); assay: BSK_SAg_IL8: BioMAP Diversity Plus: SAg Assay for Interleukin-8 (IL8) Biomarker Activity (AID 2283094); settings: primary human HUVEC with PBMC; actives raise or lower the signal
In short: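 Chemicals were dosed onto a human endothelial–PBMC co-culture, and IL-8 was quantified by ELISA after 24 h. Both increases and decreases were fitted relative to DMSO.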

[15] = BSK_SAg_Proliferation: Cell Proliferation Assessment in the BioMAP Diversity Plus: SAg Assay (AID 2283095); settings: primary human HUVEC with PBMC;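 also: relative cell number as total protein by SRB absorbance in sub-confluent culture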
In short: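 Absorbance of sulforhodamine B at 560 nm reports total protein in a human vascular endothelial/PBMC co-culture after 96 h chemical exposure. Gain or loss of signal is fitted in both directions against DMSO.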

[16] = BSK_SAg_SRB: Viability Assessment in the BioMAP Diversity Plus: SAg Assay (AID 2283096); settings: primary human HUVEC with PBMC;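 also: cells read one day after compound addition; hits may be either gain or loss of signal compared with DMSO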
In short: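 This overt-cytotoxicity endpoint quantifies protein in human endothelial/PBMC co-cultures at 24 h using SRB absorbance (560 nm) after trichloroacetic acid fixation. Values reflect signal change from the DMSO negative control, fitted bidirectionally.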

Measured: AC50

Chain of E-selectin (Homo sapiens) (P16581 whole entry, looked up): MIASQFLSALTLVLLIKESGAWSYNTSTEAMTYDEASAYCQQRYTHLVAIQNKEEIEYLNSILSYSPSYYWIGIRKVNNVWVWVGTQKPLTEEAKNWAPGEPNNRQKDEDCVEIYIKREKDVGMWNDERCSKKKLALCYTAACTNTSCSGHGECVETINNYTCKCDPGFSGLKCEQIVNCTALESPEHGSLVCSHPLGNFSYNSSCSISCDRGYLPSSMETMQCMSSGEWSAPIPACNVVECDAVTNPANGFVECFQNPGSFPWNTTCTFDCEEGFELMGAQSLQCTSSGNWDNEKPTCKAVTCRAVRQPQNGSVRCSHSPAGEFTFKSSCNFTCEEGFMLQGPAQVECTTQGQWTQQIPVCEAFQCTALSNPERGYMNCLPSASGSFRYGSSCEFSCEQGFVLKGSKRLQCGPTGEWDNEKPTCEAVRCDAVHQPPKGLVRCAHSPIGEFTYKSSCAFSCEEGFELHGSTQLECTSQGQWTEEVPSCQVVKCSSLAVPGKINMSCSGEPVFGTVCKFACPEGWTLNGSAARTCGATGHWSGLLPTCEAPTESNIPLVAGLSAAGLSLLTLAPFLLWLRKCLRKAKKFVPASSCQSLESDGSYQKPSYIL
Chain of Tumor necrosis factor (Homo sapiens) (P01375 whole entry, looked up): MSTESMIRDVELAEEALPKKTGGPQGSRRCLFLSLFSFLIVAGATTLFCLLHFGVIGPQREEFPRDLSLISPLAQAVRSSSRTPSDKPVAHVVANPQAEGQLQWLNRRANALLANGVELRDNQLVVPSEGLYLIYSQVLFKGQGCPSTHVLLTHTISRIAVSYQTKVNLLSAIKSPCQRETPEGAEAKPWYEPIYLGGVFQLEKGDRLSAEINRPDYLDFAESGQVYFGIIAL

CCOC(=O)c1ccccc1C(=C1C=C(Br)C(=O)C(Br)=C1)c1cc(Br)c(O)c(Br)c1
inactive: [13]
active: [1] 3.6 µM and 3.63 µM | CD40, CD40 (gene 958) 20.9 µM and 17.5 µM | [2] 21.2 µM and 21.8 µM | [3] 23 µM and 22.9 µM | [4] 20.6 µM and 23.2 µM | [5] 17.8 µM and 14.7 µM | [6] 20.8 µM and 20.9 µM | [7] 19.1 µM and 19 µM | [8] 18.7 µM and 17.4 µM | [9] 19.1 µM and 18.9 µM | [10] 20.2 µM and 19.9 µM | CD38, CD38 (gene 952) 20.4 µM and 18.8 µM | CD69, CD69 (gene 969) 15.1 µM and 15.6 µM | [11] 20.7 µM and 21 µM | [12] 22.2 µM and 23 µM | [14] 19 µM and 18 µM | [15] 18.3 µM and 20.1 µM | [16] 21.1 µM and 18.9 µM

c1ccc2c(c1)ccc1cc3c(ccc4ccccc43)cc12
inactive: [1] | CD40, CD40 (gene 958) | [2] | [3] | [4] | [5] | [6] | [7] | [8] | [9] | [10] | CD38, CD38 (gene 952) | CD69, CD69 (gene 969) | [11] | [12] | [13] | [14] | [15] | [16]
active: [3] 1.84 µM

CCCCC(CC)COC(=O)c1ccccc1O (configuration not stated)
active: CD40, CD40 (gene 958) 18.6 µM | [10] 10 µM | [13] 18.4 µM | [15] 17.8 µM
inactive: all other assays above

COc1ccc2nc(N)sc2c1
inactive: all assays above

CC(C)C(=O)C(C)C
inactive: all assays above

CC1OC1C1CCC2(C)OC2C1 (configuration not stated)
inactive: all assays above

C=CC(=O)OCC(Br)CBr (configuration not stated)
active: [1] 34.1 µM | CD40, CD40 (gene 958) 15.6 µM | [2] 20 µM | [3] 12.5 µM | [4] 31 µM | [5] 18.3 µM | [6] 30 µM | [8] 20 µM | [9] 11 µM | [10] 10.9 µM | CD38, CD38 (gene 952) 15.3 µM | CD69, CD69 (gene 969) 10.2 µM | [11] 24.8 µM | [12] 20 µM | [13] 6.05 µM | [14] 6.6 µM | [15] 1.66 µM | [16] 34.1 µM
inactive: [7]

C=CCOc1c(Br)cc(Br)cc1Br
active: [1] 28.6 µM | [6] 0.054 µM
inactive: all other assays above

N#[N+]c1ccc2c(S(=O)(=O)[O-])cccc2c1O
inactive: all assays above

From PubChem BioAssay (EPA / NIEHS)
